Measurements from PubChem BioAssay (NCI).
This is part of a sample that, as a whole, favours compounds with a hit. Of some 83,000 tested, about 20% had one in any assay.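 Growth was measured after 48 h exposure to one concentration of compound in 96-well plates. Values under 10 count as active.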 Values without a mark were called inactive. Active and inactive are the calls of the source.

Experiments:
Assay in all cases: NCI-60 one-dose screen, 48 h (100 = growth as untreated, 0 = no growth, -100 = all killed)
Conditions in all cases: 10 µM unless noted
[1] = test system: NCI-H23 lung
[2] = test system: NCI-H226 lung
[3] = test system: NCI-H322M lung
[4] = test system: HOP-62 NSCLC
[5] = test system: NCI-H460 lung
[6] = test system: HOP-92 NSCLC
[7] = test system: NCI-H522 lung
[8] = test system: A549/ATCC NSCLC
[9] = test system: 786-0 renal
[10] = test system: COLO 205 colon
[11] = test system: DU-145 prostate
[12] = test system: K-562 leukemia
[13] = test system: MALME-3M melanoma
[14] = test system: MDA-MB-231 breast
[15] = test system: RXF 393 renal
[16] = test system: SF-268 CNS
[17] = test system: SF-295 CNS
[18] = test system: SF-539 CNS
[19] = test system: M14 melanoma

SMILES | growth [1] [%] | growth [2] [%] | growth [3] [%] | growth [4] [%] | growth [5] | growth [6] | growth [7] | growth [8] [%] | growth [9] [%] | growth [10] | growth [11] | growth [12] | growth [13] [%] | growth [14] | growth [15] | growth [16] [%] | growth [17] | growth [18] | growth [19] [%]
CCO/C=N/NC(=O)c1ccncc1 | 102 | 106 | 107 | 103 | 104% | 104% | 98% | 106 | 105 | 110% | 105% | 108% | 106 | 109% | 109% | 101 | 116% | 111% | 114
Nc1cccc2c1CN(C1CCC(=O)NC1=O)C2=O (stereo not drawn) | 99.4 | 108 | 111 | 106 | 102% | 22.6% | 56% | 106 | 107 | 111% | 107% | 132% | 119 | 107% | -17.4% (active) | 102 | 116% | 94.7% | 101
O=C1NC(Cc2c[nH]c3ccccc23)C(=O)N1Cc1ccc(Cl)cc1 (stereo not drawn) | 107 | 95.5 | 104 | 103 | 110% | 85.8% | 86.7% | 105 | 110 | 96.9% | 116% | 83.9% | 105 | 101% | 116% | 106 | 82.3% | 106% | 110
CCN(CC)S(=O)(=O)c1ccc2[nH]c(=O)cc(C(=O)Nc3ccc(OC)cc3OC)c2c1 | 97.8 | 100 | 116 | 105 | 123% | 77.8% | 105% | 110 | 107 | 110% | 157% | 115% | 118 | 98.3% | 9.24% (active) | 95 | 97.9% | 133% | 109
O=P([O-])(O)OP(=O)([O-])O.[NH-][C@H]1CCCC[C@@H]1[NH-].[OH-].[OH-].[Pt+4] | 102 | 108 | 115 | 111 | 106% | 114% | 93.4% | 92.1 | 107 | 110% | 109% | 110% | 111 | 107% | 115% | 101 | 87.1% | 105% | 120
CC(Br)C(OC(=O)c1ccccc1Cl)c1cc2c(cc1Br)OCO2 (stereo not drawn) | 78.3 | 76.6 | 82.7 | 108 | 91.8% | 68.5% | 87.9% | 91.5 | 80.7 | 126% | 92.7% | 94.6% | 92.9 | 94.3% | 77.8% | 86.1 | 101% | 100% | 86.6
COc1ccccc1OCC(=O)Nc1sc2c(c1C(N)=O)CCC2 | 114 | 80.7 | 105 | 49.7 | 25.6% | 2.69% (active) | 84.1% | 85.8 | 75.1 | 86.1% | 58.4% | 52.5% | 91.9 | 92.1% | 48.1% | 43.7 | 15.2% | 59.6% | 66.4
O=S(=O)(NCCCNc1cc(-c2cn(-c3ccccc3)nc2-c2cccc(O)c2)ccn1)c1cccc(F)c1 | 58.6 | 46.4 | 57.9 | 66.7 | 35.6% | 26% | 44.4% | 37 | 13.1 | -55.9% (active) | 59.4% | 1.85% (active) | 37.9 | 7.26% (active) | 40.1% | 60.7 | 9.83% (active) | 45.1% | 42.3
O=C(NCCc1c[nH]c2ccccc12)C1Cc2ccccc2CN1C(=O)c1ccco1 (stereo not drawn) | 127 | 106 | 87.3 | 94.6 | 114% | 29.9% | 78.6% | 97.7 | 104 | 134% | 114% | 71.5% | 96.2 | 96.2% | 154% | 111 | 113% | 103% | 107
COc1ccc(N=C2NN=C(c3ccc(F)cc3)CS2)cc1OC | 104 | 78.5 | 96.4 | 96.3 | 107% | 72.8% | 89% | 92.4 | 88 | 98.7% | 103% | 107% | 104 | 91.6% | 78.3% | 116 | 90.8% | 102% | 105
Cc1cccc2cc(/C=C/C(=O)/C=C/c3ccc(Cl)cc3)c(=O)[nH]c12 | 62.8 | 62.1 | 88.8 | 64.6 | 73.1% | 96.3% | 48.4% | 65.6 | 14.5 | 37.8% | 39.1% | 10.8% | 106 | 25.7% | 36.8% | 62 | 83.8% | 69.7% | 30.5
O=S(=O)(NCCNc1cc(-c2cn(-c3ccccc3)nc2-c2ccccc2)ccn1)c1cccc2ccccc12 | 49.8 | 48 | 68.7 | 68.2 | 44.4% | 2.24% (active) | 78.9% | 42.3 | 49.7 | 8.28% (active) | 68.9% | 20.7% | 60.7 | 40% | 55.3% | 55 | 35.9% | 56.9% | 42.9
Nc1nn2cc(-c3ccc(Cl)s3)nc2c2ccccc12 | 102 | 94.8 | 96.7 | 76.4 | 86.8% | 67% | 78.5% | 83.9 | 104 | 95.2% | 99% | 85.3% | 101 | 68.9% | 133% | 94.1 | 93.7% | 81.7% | 97
NC(=O)NNC(=O)c1ccccc1 | 103 | 106 | 109 | 107 | 103% | 103% | 107% | 101 | 101 | 118% | 115% | 103% | 110 | 113% | 113% | 107 | 106% | 107% | 107
CCSc1nnc(NC(=O)COc2ccc(Cl)cc2C)s1 | 105 | 101 | 120 | 100 | 112% | 83.2% | 94.4% | 104 | 94.7 | 93.9% | 106% | 103% | 106 | 111% | 89.3% | 110 | 94.2% | 103% | 105
Cc1ccc(-c2csc3nc(C)c(CCCl)c(=O)n23)cc1 | 87.5 | 78.6 | 98.5 | 87.8 | 99.5% | 80.8% | 88.8% | 98 | 104 | 119% | 104% | 95% | 107 | 79.9% | 106% | 91.4 | 104% | 108% | 103
COc1ccc2c(c1)C=CC(C#N)N2C(=O)c1ccccc1 (stereo not drawn) | 26.4 | 61.6 | 53.9 | 34.6 | 5.09% (active) | 34% | 1.91% (active) | 21.2 | 23.4 | -43.7% (active) | 3.08% (active) | 7.66% (active) | 66.8 | 25.4% | 30.4% | 34 | -1.96% (active) | -21.2% (active) | 15.9
